Data on 46 compounds can be found in PubChem BioAssay AID624291 (National Center for Advancing Translational Sciences (NCATS), 2012).

Hit rate of the full screen: of about 350,000 compounds, about 220 (0.063%) were called active. Where a call stands in place of a potency, no number is given. Another 4% or so got no clear call; they are omitted. The sample holds actives, similar compounds and a random draw of the others, so the mix is not that of the screen. The call rests on the fitted dose curve; in most records, active means well fitted activation curve with a large enough effect; inconclusive means small, poorly fitted or top-dose-only effect; inactive means no such curve, though single readings can be large or run the other way.
Potency means the concentration at half of the fitted maximal effect.

This test can be described thus: qHTS for Activators of Integrin-Mediated Alleviation for Muscular Dystrophy. Further: nearly all actives have a fitted effect of over 60% in size. Particulars: alpha7betagal myoblasts, beta-gal FDG fluorescence, 48 h; series mostly up to 38.3 µM. The text has this:
Integrins are a diverse family of transmembrane cell surface receptors that mediate interactions between cells and the extracellular matrix. These heterodimeric proteins are composed of alpha and beta subunits and the a7b1 interacts with laminin in the extracellular matrix and actin of the cell cytoskeleton. Both chains contribute to ligand binding, but the alpha chain mediates the specificity of the interaction. The alpha7beta1 integrin is a major laminin receptor in skeletal, cardiac and vascular smooth muscle. Mutations in the alpha7 integrin gene are responsible for muscular dystrophy in both humans and mice. The alpha7beta1 integrin is also a major modifier of muscle disease progression in various muscle diseases including Duchenne muscular dystrophy, Fukuyama muscular dystrophy and merosin deficient congenital muscular dystrophy type 1A. […] Transcriptional regulation of the alpha7 integrin gene is poorly understood and probably involves multiple transcription factors. The goal of identifying small molecules that enhance alpha7 integrin expression is two-fold: firstly, such molecules would help us gain insight into the complex transcriptional control of alpha7 integrin. It is known that alpha7 integrin expression is tightly controlled during various stages of development, disease and in response to external stimuli. The second goal of the project is to translate the above finding into a therapeutic strategy for muscular dystrophy. […] Thus this project aims to discover small molecule probes that would not only help in gaining a better understanding of the complex regulatory mechanism of alpha7 integrin expression, but also lead to development of pharmacological agents to fight muscular dystrophy. NIH Chemical Genomics Center [NCGC] NIH Molecular Libraries Probe Centers Network [MLPCN] MLPCN Grant: NS058429 Assay Submitter (PI): Dean Burkin, University of Nevada School of Medicine
A total of 250 alpha7betagal+/- myoblasts at passage 13 were dispensed using a mulitdrop from Thermo into black low base tissue culture treated microclear aurora plates in 6 ul media containing DMEM without phenol, 5% FBS, 1x GluMax and 1x Penicillin/Streptomycin. The plates were incubated 16-24 hr at 37C, 5% CO2, 95% humidity covered with low evaporation stainless steel lids from Kalypsys. Compounds were then dispensed using a Kalypsys pintool to deliver 23 nl/well compounds in DMSO (diluted into 6 uL resulting in a 1:260 dilution of compound). The control compound used was the cdk2 inhibitor SU9516 from Tocirs (found in the initial LOPAC screen). The plates were incubated for 48 hours at 37C, 5% CO2, 95% humidity using the same stainless steel lids. After incubation with compound, 5 ul of the media was aspirated using the Kalypsys washer/dispenser and 3 ul of the Mammalian Protein Extraction Reagent (MPER) lysis buffer (Thermo Fisher) was added. The plates were spun at 2000 rpms to remove bubbles and an initial capture was acquired on the Viewlux (Perkin Elmer) with exciation at 480 nm and emission at 540 nm for 25 seconds to omit any auto fluorescent compounds. The plates were then incubated for 10 minutes at room temperature. After incubation, 3 ul of 125 uM Fluorescein di-galactoside (FDG) (Marker Gene Technologies) diluted in PBS with 2 mM MgCl2 and 0.2% betamercaptoethanol (BME) was added, the plates were spun at 2000 rpms and incubated for 30 minutes at room temperature. The plates were again read on the Viewlux with exciation at 480 nm and emission at 540 nm for 25 seconds.
Take `O=C(O)C1=C(C(=O)O)C2CCC1C2`: the Potency result was “inactive”.

Take `COc1cc(C(=O)OCCCN2CCOCC2)cc(OC)c1OC`: the Potency result was “inactive”.

With `Cc1ccc(-c2nc3ccc(Cl)cn3c2Cc2ccccc2)cc1`, the Potency entry is “inactive”.

As to `CC(C)NC(=S)NN=C1CCCCCCCCCCC1`, the Potency was 3.16 µM (active).

Take `O[C@@H]1C[C@H](c2ccccc2)N(Cc2cccs2)C[C@H]1n1cc(C2CC2)nn1`: the Potency entry was “inactive”.

`CCN1CCN(CCNC(=O)c2ccc3c(c2)NC(=O)/C(=C\c2cccc(Cl)c2)S3)CC1`: the Potency result was “inactive”.

Consider `O=C(CN1C(=O)NC2(CCc3ccccc32)C1=O)NC1CCCCC1` (stereo unspecified), for which the Potency entry is “inactive”.

With `CCCCCCN1C[C@@H](O)[C@H](n2cc(COC(=O)c3ccccc3)nn2)C[C@@H]1c1ccc(Cl)cc1`, the Potency entry is “inactive”.

Consider `Cc1ccn(CC(=O)NC2CCCN(Cc3ccccc3F)C2)n1` (stereo unspecified), for which the Potency entry was “inactive”.

As to `COc1ccccc1-c1n[nH]nc1C1=CC(=O)CC(C)(C)C1`, the Potency result was “inactive”.

For the compound `CC1(C)CN(CCc2ccccc2)C(=O)[C@H]1CC(=O)Nc1ccc(Br)cc1`, the Potency entry was “inactive”.

Regarding `CCC(Oc1ccccc1)C(=O)OCC(=O)Nc1c(C)nn(-c2ccccc2)c1C` (stereo unspecified), the Potency entry is “inactive”.

Consider `CSc1ncnc2c1ncn2CCCNCc1ccco1`, for which the Potency result is “inactive”.

For `Cn1ncc([N+](=O)[O-])c1C(=O)Nc1cc(Cl)ccc1Cl`, the Potency entry was “inactive”.

In the case of `NC1=CC(=O)C(=O)c2cccnc21`, the Potency entry is “inactive”.

As to `CSC1=NN(c2ccccc2)CN(c2ccccc2)N1C`, the Potency result was “inactive”.

With `CCCCCCn1c(=O)n2n(c1=O)C[C@]1(OC(=O)NCc3ccc(OC)c(OC)c3)CN(S(=O)(=O)c3ccc(C)cc3)C[C@]1(O)C2`, the Potency entry is “inactive”.

Consider `Cc1sc2nc(-c3ccccc3F)oc(=O)c2c1C`, for which the Potency entry was “inactive”.

For the compound `CC(C)N=C1CCCC1C(=S)SSC(=S)C1CCCC1=NC(C)C` (stereo unspecified), the Potency result was “inactive”.

Take `Cc1ccc(S(=O)(=O)N(CCc2ccccc2)c2ccc3c(c2)C2CC3CCN2C(=O)OCc2ccccc2)cc1` (stereo unspecified): the Potency result is “inactive”.

In the case of `O[C@H]1C[C@H](c2ccc(Cl)cc2)N(Cc2cccs2)C[C@@H]1n1cc(C2CC2)nn1`, the Potency entry was “inactive”.

On to `C[C@H](CO)N1C[C@H](C)[C@@H](CN(C)S(=O)(=O)c2ccc(Oc3ccccc3)cc2)OCc2cn(nn2)CCCC1=O`, for which the Potency entry is “inactive”.

Turning to `CC(C)c1cc(C(=O)NC2CCCCCC2)c2ccccc2n1`, the Potency result was “inactive”.

As for `CCOC(=O)c1cnn2c(SC)ncnc12`, the Potency entry is “inactive”.

On to `C/C(=N\NC(=S)NC(C)C)c1ccc(C(C)(C)C)cc1`, for which the Potency entry is “inactive”.

In the case of `COc1ccc(-c2ccc3[nH]c4c(c3c2)CCN2C[C@H]3[C@H](C)ON(C)[C@H]3C[C@@H]42)cc1`, the Potency entry is “inactive”.

`CCN(CC)C(=O)C1=C(C)N(Cc2ccc(OC)cc2)C(=O)C(CC(=O)NCc2ccco2)C1` (stereo unspecified): the Potency entry is “inactive”.

As for `CC(=O)Nc1ccc(NC(=O)[C@@H](NC(=O)c2cccc(C)c2)C(C)C)cc1`, the Potency was 5.62 µM (active).

Take `CCN(CC)C(=O)C1=C(C)N(Cc2ccc(OC)cc2)C(=O)C(CC(=O)NCCCCc2ccccc2)C1` (stereo unspecified): the Potency result is “inactive”.

For the compound `NC(=S)NN=Cc1ccc(OC(=O)COc2cc(Cl)c(Cl)cc2Cl)cn1`, the Potency entry was “inactive”.

With `Cc1nc(-c2ccc(F)cc2)c(CC(=O)Nc2cccc(S(=O)(=O)N3CCOCC3)c2)s1`, the Potency entry is “inactive”.

On to `CC1(c2cccc(Br)c2)NC(=O)N(CC(=O)NCCC2=CCCCC2)C1=O` (stereo unspecified), for which the Potency result was “inactive”.

With `O=C(NCCc1cccc(F)c1)C1CC(O)CN1C(=O)Nc1ccccc1` (stereo unspecified), the Potency entry was “inactive”.

Consider `COc1ccccc1NC(=O)C(CC(=O)O)Cc1cc(C)cc(C)c1` (stereo unspecified), for which the Potency entry was “inactive”.

With `C[C@H]1CN([C@@H](C)CO)C(=O)CCCn2nncc2CO[C@@H]1CN(C)Cc1ccc(Oc2ccccc2)cc1`, the Potency result is “inactive”.

Take `CC1(C)CC(=O)C=C(c2ccccc2CO)C1=O`: the Potency entry was “inactive”.

Take `COc1ccc(NC2CCCN(C(=O)c3ccccc3-c3ncc[nH]3)C2)cc1` (stereo unspecified): the Potency entry was “inactive”.

For `CN(C)C(CNC(=O)c1cccc(S(=O)(=O)N2CCc3ccccc3C2)c1)c1ccccc1` (stereo unspecified), the Potency entry is “inactive”.

As to `O=c1[nH]c2ccccc2n1C1CCN(CCOc2ccccc2)CC1`, the Potency result was “inactive”.

For the compound `CCOC(=O)c1cc(-c2sc(NC(=O)c3ccccc3)nc2C)n(Cc2ccccc2)n1`, the Potency entry is “inactive”.

In the case of `C[C@@H]1CCCCO[C@H](CN(C)Cc2ccccc2)[C@@H](C)CN([C@H](C)CO)C(=O)c2cc(NS(=O)(=O)c3ccc(Cl)cc3)ccc2O1`, the Potency entry was “inactive”.

On to `C[C@@H]1CN([C@H](C)CO)S(=O)(=O)c2ccc(C#CC3CCCCC3)cc2O[C@H]1CN(C)C(=O)Cc1ccncc1`, for which the Potency result was “inactive”.

Regarding `CCOC(=O)C(C(=O)c1ccccc1)C(c1ccccc1)c1nccc2ccccc12` (stereo unspecified), the Potency entry was “inactive”.

`CCc1nnc(NC(=O)[C@@H](NC(=O)c2cccc(C)c2)C(C)C)s1`: the Potency entry was “inactive”.

In the case of `Cc1ccc(-c2ccc(CN3C(C)C(=O)N(Cc4cn(CCC5OCCCO5)nn4)CCS3(=O)=O)cc2)cc1` (stereo unspecified), the Potency entry is “inactive”.

As for `Cc1ccc(-c2ccc(CN3C(C(C)C)C(=O)N(Cc4cn(CCC5OCCCO5)nn4)CCS3(=O)=O)cc2)cc1` (stereo unspecified), the Potency entry was “inactive”.
